12-LOX inh: inhibitors of human 12S-lipoxygenase ALOX12; P18054; purified 12hLO, xylenol orange hydroperoxide absorbance; Potency, µM (doses to about 108 µM), for inactives: at the top dose activity change, negative = inhibition, hits mostly inhibitors; 580,000 compounds, 1.1% hits; AID 1671190; further: potency means the concentration at half of the fitted maximal effect
Target sequence (P18054 whole entry, looked up): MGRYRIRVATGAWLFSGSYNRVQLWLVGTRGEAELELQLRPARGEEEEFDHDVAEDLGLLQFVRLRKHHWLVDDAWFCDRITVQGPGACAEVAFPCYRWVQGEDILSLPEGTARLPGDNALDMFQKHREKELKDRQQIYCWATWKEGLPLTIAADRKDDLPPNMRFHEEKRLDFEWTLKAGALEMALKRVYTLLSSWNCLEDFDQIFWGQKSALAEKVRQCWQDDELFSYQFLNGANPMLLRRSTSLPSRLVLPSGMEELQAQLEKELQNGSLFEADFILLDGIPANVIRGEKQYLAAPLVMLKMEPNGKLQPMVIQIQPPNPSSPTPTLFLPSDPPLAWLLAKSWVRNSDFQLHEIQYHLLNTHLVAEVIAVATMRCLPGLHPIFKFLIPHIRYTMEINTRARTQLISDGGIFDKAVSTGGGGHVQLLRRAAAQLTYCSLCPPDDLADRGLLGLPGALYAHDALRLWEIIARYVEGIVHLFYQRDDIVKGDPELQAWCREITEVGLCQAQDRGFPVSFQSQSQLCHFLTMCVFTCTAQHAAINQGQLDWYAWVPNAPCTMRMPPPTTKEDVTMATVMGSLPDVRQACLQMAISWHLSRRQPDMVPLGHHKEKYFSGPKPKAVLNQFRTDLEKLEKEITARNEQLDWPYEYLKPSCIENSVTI
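Hydroperoxide product was detected by ferrous iron/xylenol orange as the 573 to 405 nm absorbance ratio. Arachidonic acid at 40 uM (final) was turned over for 30 min at room temperature by 150 nM human 12hLO, pH 7.0 Hepes buffer, after 15 min compound preincubation.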
IL-1B inflam inh: blocks inflammasome-driven IL-1 beta release | THP-1 LPS/ATP IL-1B secretion, AlphaLISA, 16 h; stronger effect = lower value | activity change, % at 57.5 µM | 360,000 compounds, 4.7% hits | AID 743279; in the data active means activity change below about -50%; inconclusive means mostly about -30% to -49%
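Secreted IL-1B measured by AlphaLISA bead assay after 16 h compound exposure of THP-1 cells; compounds (final up to 57.5 uM) added 1 h before LPS (250 ng/mL) and ATP (1.25 mM) stimulation; lower signal means less secretion.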
HT1080NT lethal: kills 2HG-producing HT-1080-NT fibrosarcoma cells | 360,000 compounds, 1.6% hits | HT-1080-NT fibrosarcoma viability, CellTiter-Glo ATP luminescence, 48 h | Potency, µM (highest dose often 46.1 µM), inactives show top-dose activity, negative = less viability, hits mostly cytotoxic;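 further: NT is the 2HG producing partner of a matched IDH1 knockdown line; potency means the concentration at half of the fitted maximal effect; 0% = DMSO-treated cells and -100% = media-only wells without cells; nearly all actives have a fitted effect of over 55% in size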
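Compounds were tested in concentration-response format on HT-1080-NT cells for 48 hours at 37 degrees C. Cell viability came from CellTiter-Glo luminescence; curves were classified by r2, response magnitude and activity.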
TDP1 cell noCPT: qHTS for Inhibitors of human tyrosyl-DNA phosphodiesterase 1 (TDP1): qHTS in cells in absence of CPT. 420,000 compounds, 15% hits. Potency, µM (titrated, usually from 46.2 µM), for inactives: at the top dose activity change, negative = growth inhibition, hits mostly inhibitors. DT40 Tdp1-/- hTDP1 cells, no CPT, ATP luminescence, 48 h. AID 686978, 2013; further: potency means the concentration at half of the fitted maximal effect; nearly all actives have a fitted effect of over 55% in size
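Chicken DT40 Tdp1-/- cells complemented with human TDP1, screened without camptothecin (DMSO vehicle only), 400 cells/well. Compounds pin-transferred, cells incubated at 37 °C for at least 48 hr. Growth read as ATP-dependent luminescence (CellTiter-Glo, 30 min at RT).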
TDP1 cell CPT: growth inhibition of DT40 Tdp1-/-;hTDP1 cells with camptothecin (screen for TDP1 inhibitors) | chicken DT40 Tdp1-/-;hTDP1 cells + 20 nM CPT, ATP luminescence, 48 h | Potency, µM (doses to about 46.2 µM), for the others: at the top dose activity change, negative = growth inhibition, most hits filed as inhibitors | 420,000 compounds, 12% hits | AID 686979; further: potency means the concentration at half of the fitted maximal effect; nearly all actives have a fitted effect of over 55% in size
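Cell growth measured by CellTiter-Glo luminescence after a minimum 48 h, 37 C compound exposure with 20 nM CPT in Tdp1-knockout DT40 cells stably expressing hTDP1, seeded 400/well; qHTS titration format.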
HT1080 IDH1KD tx: HT-1080 IDH1 knockdown cell toxicity (counter line); HT-1080 IDH1 knockdown viability, ATP luminescence, 48 h; Potency, µM (doses to about 46.1 µM), for the others: at the top dose activity, negative = toxicity, hits mostly cytotoxic; 360,000 compounds, 2% hits; AID 686971;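 further: potency means the concentration at half of the fitted maximal effect; 0% = DMSO wells and -100% = cell-free medium wells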
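CellTiter-Glo luminescence after 48 h compound exposure at 37 degrees C of IDH1-knockdown HT-1080 cells in 5% FBS RPMI. %Activity scaled between DMSO wells and cell-free media wells, with curves fitted and assigned curve classes.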
* hit, by the source's call; ? = inconclusive; · = not tested or not shown; [ ] = dose if it differs, or a comment. The sample as a whole holds a higher share of hits than the screen did. Unless noted, the call rests on the fitted dose curve; in most records, active means well fitted curve in the direction sought with a large enough effect; inconclusive means small, poorly fitted or top-dose-only effect, or another doubt; inactive means no such curve, though single readings can be large; an effect the other way counts as inactive or inconclusive. Unless noted, on the % scale 0 is the no-effect control and ±100 the full control effect.

SMILES | 12-LOX inh | IL-1B inflam inh | HT1080NT lethal | TDP1 cell noCPT | TDP1 cell CPT | HT1080 IDH1KD tx
COc1ccc(C2=NS(=O)(=O)N(C)C(C(=O)NC3CCCC3)=C2)cc1 | 3% | 18 | 8% | ? | -9% | -3%
CCSc1nc2sc3c(c2c(=O)n1-c1ccccc1C)CCN(C)C3 | ? | -18 | -1% | 29µM* | ? | 2%
COc1cc(NC(=O)c2cccnc2SC)cc(OC)c1OC | -5% | 22 | -2% | 2% | 13% | -2%
CN(C)S(=O)(=O)c1ccc(-c2cn3ccccc3n2)cc1 | -22% | 8 | ? | ? | -29% | ?
Cc1cc(C(=O)NC2CCCN(Cc3ccccc3F)C2)n[nH]1 (stereo unspecified) | 9% | 5 | ? | 11% | 2% | 7%
CCOc1ccccc1N1CCN(C(=O)[C@H]2CCC[C@H]2NC(=O)c2cnc(C)cn2)CC1 | 8% | · | · | · | · | ·
Cc1ccc(OCc2nc(C#N)c(NCc3ccc4c(c3)OCO4)o2)cc1 | ? | -64* | -15% | ? | ? | -1%
Cn1c2c(c(=O)n(C)c1=O)C(C(F)(F)F)(C(F)(F)F)N=C(c1ccc(Cl)cc1)N2 | · | -2 | ? | 1.3µM* | 0.92µM* | 7.3µM*
C=CCN(Cc1ccc2c(c1)OCO2)C(C#Cc1ccccc1)c1ccccc1C(F)(F)F (stereo unspecified) | -3% | · | · | · | · | ·
COC(=O)c1ccc(C(C(=O)NC2CCCCC2)N(CCc2ccccc2)C(=O)Cc2cccs2)cc1 (stereo unspecified) | -28% | 19 | 8% | 6.5µM* | 5.2µM* | 21%
CCOC(=O)c1ccc(Nc2nc(-c3cccnc3)nc3ccccc23)cc1 | -13% | -21 | 15µM* | 9.2µM* | 16µM* | ?
Cc1cccc(N=Cc2[nH]c3ccc(Br)c(Cl)c3c2O)c1 | ? | 43 | ? | ? | 26µM* | -1%
CCc1nc(-c2c3n(c(=O)n(CC(=O)Nc4cccc(Cl)c4)c2=O)CCCC3)no1 | -2% | · | · | · | · | ·
CN(C)c1cc[n+](CC(=O)c2ccc(Br)cc2)cc1 | 3% | 16 | -13% | ? | 16µM* | -1%
Oc1ccc(C[C@H]2CN([C@@H](Cc3ccc(O)cc3)CN3CCC[C@@H]3CN3C(=S)NC[C@@H]3Cc3ccccc3)C(=S)N2CC2CCCCCC2)cc1 | ? | -51* | 12µM* | 23µM* | 16µM* | 16µM*
S=C(NCc1ccco1)N1CCN(c2nc(-c3ccc(Cl)cc3)cs2)CC1 | ? | -61* | ? | ? | ? | ?
O=C(CSc1n[nH]c(-c2ccccc2)n1)c1ccc(O)c(O)c1 | 2.5µM* | 74 | ? | ? | ? | ?
CN1CCN(c2cc(N3CCc4ccccc4C3)c(F)cc2[N+](=O)[O-])CC1 | ? | -51* | -2% | 21µM* | 16µM* | -25%
COc1cc2c(cc1OC)C(C)N(C(C)=O)CC2 (stereo unspecified) | -19% | 11 | -1% | 1% | -5% | -6%
C/C(Cn1nnc([N+](=O)[O-])n1)=N\NC(=O)c1ccc(Cl)c(Cl)c1 | -2% | 1 | ? | 16µM* | 18µM* | ?
O=c1c2cc(Br)ccc2nc(-c2ccc([N+](=O)[O-])cc2)n1O | -5% | 35 | -15% | -109% | ? | -14%
COc1cc(OC)c2c(C)cc(=O)oc2c1C(CCN1CCN(c2ccccc2)CC1)c1ccc2c(c1)OCO2 (stereo unspecified) | 122% | 48 | -13% | 21µM* | 5.2µM* | -13%
COc1ccccc1CN1CCC2(CC1)CC(O)CCO2 (stereo unspecified) | 35% | · | · | · | · | ·
O=C(Cc1ccsc1)Nc1cccc(N2CCCCC2=O)c1 | 40% | · | · | · | · | ·
COc1cc(OC)cc(C(=O)Nn2cc(C(=O)Nc3ccccc3F)c3ccccc3c2=O)c1 | -11% | -8 | -15% | ? | 23µM* | -11%
SMILES | 12-LOX inh | IL-1B inflam inh | HT1080NT lethal | TDP1 cell noCPT | TDP1 cell CPT | HT1080 IDH1KD tx
Cc1ccc(/C=C2/NC(=O)N(Cc3ccccc3)C2=O)s1 | -2% | -14 | -3% | -19% | ? | -2%
CCC(C)(CC(=O)Nc1ccc(NC(C)=O)cc1)Cc1nc2ccccc2s1 (stereo unspecified) | -48% | · | · | · | · | ·
CC(=O)c1cccc(Nc2cc(C)nc3ccccc23)c1 | 5% | 50 | -5% | -16% | ? | -10%
COc1ccc(OC)c(NC(=O)Nc2ccc(Cl)cc2)c1 | · | -66* | -27% | -27% | -22% | -15%
CN1CSC2=C(C#N)C(c3cccc(OCc4ccccc4)c3)CC(=O)N2C1 (stereo unspecified) | -12% | 12 | ? | ? | 21µM* | -1%
C=CCc1ccccc1OCCSc1nc(-c2cccs2)nc2cc(=O)[nH]n12 | -16% | · | · | ? | ? | ·
Cc1cccc2c1-c1sc(C(=O)Nc3cccc([N+](=O)[O-])c3C)cc1CO2 | -26% | -52* | -10% | 23µM* | ? | -2%
O=C(CSc1ncnc2c1cnn2-c1cccc(Cl)c1)NCC1CCCO1 (stereo unspecified) | ? | -17 | 9% | 15µM* | ? | 21%
COc1cccc(CN2CCc3c(cc(C(=O)Nc4ccccc4)n3C)C2)c1 | 4% | · | · | · | · | ·
CCCCN1CC(=O)N2[C@H](C[C@@]3(n4ccc5ccccc54)c4ccccc4N(S(=O)(=O)c4ccccc4)[C@@H]23)C1=O | 23% | · | · | · | · | ·
CCOc1ccc(OCc2nc3ccc(OC)cc3[nH]2)cc1 | 23% | · | · | · | · | ·
CCCN(CCC)CCNC(=O)c1ccc(CN2CC(=O)N3CCCCC3C2=O)cc1 (stereo unspecified) | 17% | · | · | · | · | ·
CCn1nc(C(=O)Nc2ccc(Cl)c(S(=O)(=O)N3CCOCC3)c2)c2ccccc2c1=O | 25% | 16 | -8% | 16µM* | ? | -4%
CCc1nc2c(OCc3ccc(Cl)cc3)cccn2c1N(C)C(=O)c1ccncc1 | 0% | -7 | -9% | 21µM* | 21µM* | -8%

Assay outcomes (PubChem BioAssay)
